# Assay results: the supplement of paper PMC12282887
# ± gives the standard deviation of the averaged measurements.
# System: E. coli BW25113 marRABp lux reporter
# Assay: promoter activity interaction Z-score (Lux/OD deviation from empty-vector control); higher = stronger promoter induction by the compound
# Description: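 E. coli BW25113 (wild type or ΔmarA/ΔsoxS/Δrob) carrying pTU175 luxCDABE promoter reporters was grown in LB in 384-well plates at 37°C with each of 94 compounds at 4 two-fold concentrations, in biological duplicates. Luminescence and OD600 were read every 30 min for 12 h and integrated as AUC over 8 h (0-8 h WT, 1-9 h mutants). Lux AUC was divided by OD AUC; the interaction score is the residual of a Huber robust fit of each promoter against the empty-vector control, then Z-transformed per promoter.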
smiles,measurement,setting,value
CC1(C)S[C@@H]2[C@H](/N=C/N3CCCCCC3)C(=O)N2[C@H]1C(=O)O [Mecillinam],promoter activity interaction Z-score,"0.0081 µg/ml, genetic background: wild type",0.0167 ± 0.096
same,promoter activity interaction Z-score,"0.0081 µg/ml, genetic background: ΔmarA",-0.0228 ± 0.035
same,promoter activity interaction Z-score,"0.0081 µg/ml, genetic background: Δrob",0.0796 ± 0.13
same,promoter activity interaction Z-score,"0.0081 µg/ml, genetic background: ΔsoxS",-0.119 ± 0.16
same,promoter activity interaction Z-score,"0.016 µg/ml, genetic background: wild type",-0.158 ± 0.16
same,promoter activity interaction Z-score,"0.016 µg/ml, genetic background: ΔmarA",-0.0902 ± 0.12
same,promoter activity interaction Z-score,"0.016 µg/ml, genetic background: Δrob",0.334 ± 0.2
same,promoter activity interaction Z-score,"0.016 µg/ml, genetic background: ΔsoxS",-0.0159 ± 0.17
same,promoter activity interaction Z-score,"0.033 µg/ml, genetic background: wild type",0.203 ± 0.034
same,promoter activity interaction Z-score,"0.033 µg/ml, genetic background: ΔmarA",0.119
same,promoter activity interaction Z-score,"0.033 µg/ml, genetic background: Δrob",1.33
same,promoter activity interaction Z-score,"0.033 µg/ml, genetic background: ΔsoxS",0.151 ± 0.51
N=C(NCCCCCCNC(=N)NC(=N)Nc1ccc(Cl)cc1)NC(=N)Nc1ccc(Cl)cc1 [Chlorhexidine],promoter activity interaction Z-score,"0.063 µg/ml, genetic background: wild type",-0.0555 ± 0.078
same,promoter activity interaction Z-score,"0.063 µg/ml, genetic background: ΔmarA",0.0409 ± 0.0035
same,promoter activity interaction Z-score,"0.063 µg/ml, genetic background: Δrob",0.173 ± 0.2
same,promoter activity interaction Z-score,"0.063 µg/ml, genetic background: ΔsoxS",0.0219 ± 0.055
same,promoter activity interaction Z-score,"0.13 µg/ml, genetic background: wild type",-0.193 ± 0.069
same,promoter activity interaction Z-score,"0.13 µg/ml, genetic background: ΔmarA",-0.0353 ± 0.43
same,promoter activity interaction Z-score,"0.13 µg/ml, genetic background: Δrob",0.0384 ± 0.087
same,promoter activity interaction Z-score,"0.13 µg/ml, genetic background: ΔsoxS",0.0405 ± 0.19
same,promoter activity interaction Z-score,"0.25 µg/ml, genetic background: wild type",0.0425 ± 0.12
same,promoter activity interaction Z-score,"0.25 µg/ml, genetic background: ΔmarA",-0.101 ± 0.24
same,promoter activity interaction Z-score,"0.25 µg/ml, genetic background: Δrob",0.121 ± 0.2
same,promoter activity interaction Z-score,"0.25 µg/ml, genetic background: ΔsoxS",0.165 ± 0.33
same,promoter activity interaction Z-score,"0.51 µg/ml, genetic background: wild type",-0.283 ± 0.1
same,promoter activity interaction Z-score,"0.51 µg/ml, genetic background: ΔmarA",0.127 ± 0.37
same,promoter activity interaction Z-score,"0.51 µg/ml, genetic background: Δrob",-0.0583 ± 0.11
same,promoter activity interaction Z-score,"0.51 µg/ml, genetic background: ΔsoxS",0.00237 ± 0.085
C[C@]12CC[C@@H]3c4ccc(O)cc4CC[C@H]3[C@@H]1CC[C@@H]2O [Estradiol],promoter activity interaction Z-score,"17 µg/ml, genetic background: wild type",0.0618 ± 0.2
same,promoter activity interaction Z-score,"17 µg/ml, genetic background: ΔmarA",-0.313 ± 0.021
same,promoter activity interaction Z-score,"17 µg/ml, genetic background: Δrob",-0.258 ± 0.042
same,promoter activity interaction Z-score,"17 µg/ml, genetic background: ΔsoxS",-0.0159 ± 0.095
same,promoter activity interaction Z-score,"34 µg/ml, genetic background: wild type",-0.352 ± 0.0081
same,promoter activity interaction Z-score,"34 µg/ml, genetic background: ΔmarA",-0.312 ± 0.088
same,promoter activity interaction Z-score,"34 µg/ml, genetic background: Δrob",-0.348 ± 0.044
same,promoter activity interaction Z-score,"34 µg/ml, genetic background: ΔsoxS",0.0387 ± 0.037
same,promoter activity interaction Z-score,"68.1 µg/ml, genetic background: wild type",-0.254 ± 0.14
same,promoter activity interaction Z-score,"68.1 µg/ml, genetic background: ΔmarA",-0.263 ± 0.18
same,promoter activity interaction Z-score,"68.1 µg/ml, genetic background: Δrob",-0.158 ± 0.23
same,promoter activity interaction Z-score,"68.1 µg/ml, genetic background: ΔsoxS",-0.162 ± 0.022
same,promoter activity interaction Z-score,"136.2 µg/ml, genetic background: wild type",-0.478 ± 0.16
same,promoter activity interaction Z-score,"136.2 µg/ml, genetic background: ΔmarA",-0.488 ± 0.082
same,promoter activity interaction Z-score,"136.2 µg/ml, genetic background: Δrob",-0.392 ± 0.36
same,promoter activity interaction Z-score,"136.2 µg/ml, genetic background: ΔsoxS",0.155 ± 0.22
